The supplement of paper PMC11732987, “Enantioselective OTUD7B fragment discovery through chemoproteomics screening and high-throughput optimisation” (Communications Chemistry, 2025)

Assays:
Test in all cases: log2 ratio of Biotin-Ahx-Ub-VS probe labelling (fragment/DMSO); higher = less target engagement (more negative = stronger competition), active = hit call of the paper (q ≤ 0.05, log2 ratio ≤ -1)
Settings in all cases: compound concentration: 200 uM; treatment time: 3 h
ALG13 = molecular target: T1, ALG13 (UniProt Q9NP73)
T1 sequence (whole entry): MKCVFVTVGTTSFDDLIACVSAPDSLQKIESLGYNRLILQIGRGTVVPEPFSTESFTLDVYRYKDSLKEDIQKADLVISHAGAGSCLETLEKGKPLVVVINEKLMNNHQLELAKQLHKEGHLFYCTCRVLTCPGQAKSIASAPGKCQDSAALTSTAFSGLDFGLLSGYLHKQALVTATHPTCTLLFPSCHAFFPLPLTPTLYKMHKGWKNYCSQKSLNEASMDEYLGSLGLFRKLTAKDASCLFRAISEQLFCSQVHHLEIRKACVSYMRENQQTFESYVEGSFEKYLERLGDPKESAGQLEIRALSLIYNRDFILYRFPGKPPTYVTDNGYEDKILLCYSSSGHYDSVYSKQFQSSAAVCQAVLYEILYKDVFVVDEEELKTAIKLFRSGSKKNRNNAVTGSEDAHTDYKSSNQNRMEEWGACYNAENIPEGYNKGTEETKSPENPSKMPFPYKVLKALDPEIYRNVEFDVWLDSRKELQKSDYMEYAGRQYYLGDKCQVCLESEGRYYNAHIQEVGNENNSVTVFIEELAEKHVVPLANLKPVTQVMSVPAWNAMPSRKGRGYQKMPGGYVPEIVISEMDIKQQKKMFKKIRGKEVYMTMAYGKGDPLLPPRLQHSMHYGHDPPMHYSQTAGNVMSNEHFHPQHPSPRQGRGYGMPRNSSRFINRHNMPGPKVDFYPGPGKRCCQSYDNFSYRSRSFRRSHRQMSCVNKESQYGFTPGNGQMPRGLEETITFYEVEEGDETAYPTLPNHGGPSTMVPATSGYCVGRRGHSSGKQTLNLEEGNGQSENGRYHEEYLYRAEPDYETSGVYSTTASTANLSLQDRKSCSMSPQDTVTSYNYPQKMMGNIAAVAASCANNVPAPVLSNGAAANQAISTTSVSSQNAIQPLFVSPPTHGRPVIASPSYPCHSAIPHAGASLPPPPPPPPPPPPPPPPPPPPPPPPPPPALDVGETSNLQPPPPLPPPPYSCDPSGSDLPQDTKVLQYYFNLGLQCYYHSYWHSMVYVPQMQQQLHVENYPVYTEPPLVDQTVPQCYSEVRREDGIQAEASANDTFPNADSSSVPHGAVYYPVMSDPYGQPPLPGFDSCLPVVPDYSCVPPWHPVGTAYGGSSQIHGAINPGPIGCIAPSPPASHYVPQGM
Method in brief: (§1)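 In triplicate, 495 µg of HEK293T lysate per sample was incubated with fragment at 200 µM or vehicle for 3 h. Biotin-Ahx-Ub-VS was then added to 0.5 µM final for 1 h, and labelled DUBs were captured with NeutrAvidin, digested with LysC and trypsin, and measured by diaPASEF LC-MS/MS. Data are average log2 fragment/vehicle ratios by unpaired t-test from global-median-normalised Spectronaut label-free quantities, restricted to proteins with ≥2 unique peptides.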

ATXN3 = ATXN3 (UniProt P54252)
ATXN3, sequence (P54252 whole entry): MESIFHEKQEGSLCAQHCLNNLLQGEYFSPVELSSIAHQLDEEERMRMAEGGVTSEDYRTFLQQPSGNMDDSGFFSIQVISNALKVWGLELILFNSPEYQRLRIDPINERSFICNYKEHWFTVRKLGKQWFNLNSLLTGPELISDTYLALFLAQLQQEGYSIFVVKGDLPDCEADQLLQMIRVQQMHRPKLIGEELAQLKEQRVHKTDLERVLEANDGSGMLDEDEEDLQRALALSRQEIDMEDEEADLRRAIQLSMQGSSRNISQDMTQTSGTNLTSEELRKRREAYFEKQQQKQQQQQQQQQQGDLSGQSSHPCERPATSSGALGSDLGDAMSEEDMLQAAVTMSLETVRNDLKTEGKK
Method in brief: as §1

BAP1 = molecular target: T2, BAP1 (UniProt Q92560)
T2 sequence (whole entry): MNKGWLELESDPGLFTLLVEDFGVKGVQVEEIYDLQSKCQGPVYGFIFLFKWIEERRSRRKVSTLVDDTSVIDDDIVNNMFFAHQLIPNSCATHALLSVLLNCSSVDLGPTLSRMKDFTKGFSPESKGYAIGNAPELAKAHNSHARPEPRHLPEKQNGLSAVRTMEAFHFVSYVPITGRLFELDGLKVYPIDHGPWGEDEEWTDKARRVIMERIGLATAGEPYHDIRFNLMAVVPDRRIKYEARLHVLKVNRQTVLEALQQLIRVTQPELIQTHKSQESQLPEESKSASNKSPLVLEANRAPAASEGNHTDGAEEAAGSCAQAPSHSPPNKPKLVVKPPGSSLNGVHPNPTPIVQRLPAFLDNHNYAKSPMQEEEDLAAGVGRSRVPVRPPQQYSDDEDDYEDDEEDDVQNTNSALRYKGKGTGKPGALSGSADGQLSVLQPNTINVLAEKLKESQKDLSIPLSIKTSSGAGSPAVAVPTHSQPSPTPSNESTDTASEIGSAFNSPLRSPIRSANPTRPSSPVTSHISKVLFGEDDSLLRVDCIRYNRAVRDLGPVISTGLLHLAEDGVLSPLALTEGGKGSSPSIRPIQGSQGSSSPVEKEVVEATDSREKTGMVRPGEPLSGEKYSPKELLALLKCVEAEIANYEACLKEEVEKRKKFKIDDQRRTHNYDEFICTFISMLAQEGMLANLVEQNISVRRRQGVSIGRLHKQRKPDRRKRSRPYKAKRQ
Method in brief: as §1

EIF3F = EIF3F (UniProt O00303)
EIF3F, sequence (O00303 whole entry): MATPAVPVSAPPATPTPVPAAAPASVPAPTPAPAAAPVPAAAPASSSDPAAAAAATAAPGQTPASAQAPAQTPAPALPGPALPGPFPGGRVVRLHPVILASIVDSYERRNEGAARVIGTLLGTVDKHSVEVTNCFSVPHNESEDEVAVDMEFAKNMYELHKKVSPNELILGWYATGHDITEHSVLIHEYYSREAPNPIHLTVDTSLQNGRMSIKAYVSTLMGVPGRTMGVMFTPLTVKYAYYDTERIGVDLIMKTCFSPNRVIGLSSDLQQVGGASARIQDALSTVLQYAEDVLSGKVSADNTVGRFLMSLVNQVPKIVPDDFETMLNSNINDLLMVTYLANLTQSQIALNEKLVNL
Method in brief: as §1

EIF3H = EIF3H (UniProt O15372)
EIF3H, sequence (O15372 whole entry): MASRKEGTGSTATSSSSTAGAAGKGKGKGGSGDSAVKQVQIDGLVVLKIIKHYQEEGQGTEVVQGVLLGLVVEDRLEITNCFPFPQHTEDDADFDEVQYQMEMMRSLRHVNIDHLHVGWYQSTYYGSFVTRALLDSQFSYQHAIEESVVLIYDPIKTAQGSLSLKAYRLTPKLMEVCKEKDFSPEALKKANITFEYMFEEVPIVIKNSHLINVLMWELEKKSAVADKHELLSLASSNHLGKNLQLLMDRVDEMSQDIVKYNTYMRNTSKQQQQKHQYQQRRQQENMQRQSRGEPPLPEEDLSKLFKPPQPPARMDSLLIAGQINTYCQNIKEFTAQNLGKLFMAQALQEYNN
Method in brief: as §1

FAM105A = molecular target: T3, FAM105A (UniProt Q9NUU6)
T3 sequence (whole entry): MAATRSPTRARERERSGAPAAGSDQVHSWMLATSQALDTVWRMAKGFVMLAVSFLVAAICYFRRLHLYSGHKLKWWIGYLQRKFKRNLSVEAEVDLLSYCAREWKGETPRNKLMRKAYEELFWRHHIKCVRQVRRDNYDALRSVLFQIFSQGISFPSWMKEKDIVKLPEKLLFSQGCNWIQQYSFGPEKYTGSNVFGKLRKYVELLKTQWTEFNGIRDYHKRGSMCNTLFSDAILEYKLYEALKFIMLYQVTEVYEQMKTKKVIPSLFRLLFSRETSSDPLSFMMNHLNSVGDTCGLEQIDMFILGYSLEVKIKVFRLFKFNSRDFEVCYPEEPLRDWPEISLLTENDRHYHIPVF
Method in brief: as §1

OTUB1 = OTUB1 (UniProt Q96FW1)
OTUB1, sequence (Q96FW1 whole entry): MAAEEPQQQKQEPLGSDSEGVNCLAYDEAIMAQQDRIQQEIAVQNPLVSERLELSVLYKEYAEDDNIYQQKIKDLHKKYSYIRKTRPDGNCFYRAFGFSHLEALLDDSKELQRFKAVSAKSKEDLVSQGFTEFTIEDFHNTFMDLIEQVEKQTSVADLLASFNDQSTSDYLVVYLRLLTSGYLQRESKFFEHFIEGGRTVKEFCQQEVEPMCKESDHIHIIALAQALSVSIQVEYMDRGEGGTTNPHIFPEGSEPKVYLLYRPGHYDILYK
Method in brief: as §1

OTUD4 = molecular target: T4, OTUD4 (UniProt Q01804)
T4 sequence (whole entry): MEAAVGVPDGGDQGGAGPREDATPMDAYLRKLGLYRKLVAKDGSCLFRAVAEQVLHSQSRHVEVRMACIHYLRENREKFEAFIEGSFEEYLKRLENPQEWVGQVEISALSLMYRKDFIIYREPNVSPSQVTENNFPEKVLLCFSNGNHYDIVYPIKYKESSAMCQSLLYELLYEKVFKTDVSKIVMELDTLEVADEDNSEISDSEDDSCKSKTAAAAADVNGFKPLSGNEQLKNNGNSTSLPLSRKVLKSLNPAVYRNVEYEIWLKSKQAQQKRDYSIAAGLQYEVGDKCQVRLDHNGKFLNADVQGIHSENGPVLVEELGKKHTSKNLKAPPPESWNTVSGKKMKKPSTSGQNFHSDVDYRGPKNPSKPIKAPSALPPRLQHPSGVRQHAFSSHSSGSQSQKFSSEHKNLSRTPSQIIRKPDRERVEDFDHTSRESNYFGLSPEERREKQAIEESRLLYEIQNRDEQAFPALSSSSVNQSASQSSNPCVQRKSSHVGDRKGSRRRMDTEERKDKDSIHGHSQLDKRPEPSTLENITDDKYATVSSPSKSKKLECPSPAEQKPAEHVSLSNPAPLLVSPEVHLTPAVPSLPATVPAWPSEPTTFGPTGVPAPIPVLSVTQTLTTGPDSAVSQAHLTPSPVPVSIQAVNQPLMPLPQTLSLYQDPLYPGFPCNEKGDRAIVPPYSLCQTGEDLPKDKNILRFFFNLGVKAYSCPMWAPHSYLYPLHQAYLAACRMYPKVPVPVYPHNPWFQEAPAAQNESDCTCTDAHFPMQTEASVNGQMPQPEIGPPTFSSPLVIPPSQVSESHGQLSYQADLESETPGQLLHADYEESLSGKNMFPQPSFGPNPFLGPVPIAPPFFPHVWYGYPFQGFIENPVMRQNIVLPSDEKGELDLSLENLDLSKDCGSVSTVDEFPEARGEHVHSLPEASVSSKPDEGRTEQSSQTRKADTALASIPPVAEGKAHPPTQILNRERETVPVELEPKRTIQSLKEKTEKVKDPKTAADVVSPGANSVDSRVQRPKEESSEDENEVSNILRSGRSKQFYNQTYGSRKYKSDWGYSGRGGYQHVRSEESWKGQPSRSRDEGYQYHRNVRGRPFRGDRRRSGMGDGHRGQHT
Method in brief: as §1

OTUD5 = molecular target: T5, OTUD5 (UniProt Q96G74)
T5 sequence (whole entry): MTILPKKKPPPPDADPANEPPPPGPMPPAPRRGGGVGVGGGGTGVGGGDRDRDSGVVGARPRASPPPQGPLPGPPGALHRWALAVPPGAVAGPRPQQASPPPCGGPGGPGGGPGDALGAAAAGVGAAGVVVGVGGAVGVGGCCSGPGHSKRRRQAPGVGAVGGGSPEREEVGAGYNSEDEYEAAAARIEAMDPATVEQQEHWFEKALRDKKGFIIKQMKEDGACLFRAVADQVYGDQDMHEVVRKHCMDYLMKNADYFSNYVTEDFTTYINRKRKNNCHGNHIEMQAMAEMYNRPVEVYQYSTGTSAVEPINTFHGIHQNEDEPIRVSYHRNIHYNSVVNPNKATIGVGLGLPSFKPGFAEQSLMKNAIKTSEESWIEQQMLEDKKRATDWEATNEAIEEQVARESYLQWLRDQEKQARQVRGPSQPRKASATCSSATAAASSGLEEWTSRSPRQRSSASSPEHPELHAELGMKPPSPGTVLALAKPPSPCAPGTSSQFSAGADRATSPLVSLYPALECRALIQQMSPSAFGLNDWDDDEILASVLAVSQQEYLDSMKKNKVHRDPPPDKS
Method in brief: as §1

Measured: log2 ratio of Biotin-Ahx-Ub-VS probe labelling

O=C(CCl)N1CCN(C(=O)Nc2ccccc2)CC1
inactive: ALG13 0.164 | ATXN3 -0.281 | BAP1 -0.529 | EIF3F 0.181 | EIF3H 0.232 | FAM105A 0.233 | OTUB1 0.155 | OTUD4 0.0219 | OTUD5 -0.224
